# Measured values reported in PubChem BioAssay.
# Activity calls are given as the source filed them. Unless noted, how the calls were made is not given here.
# Tests used:
# [1] = HepG2 liver cancer cell viability effects, profiling panel, resazurin fluorescence, 24 h, PK04 Diversity Set (AID 1172); conditions: higher = more signal
# [2] = basal S. cerevisiae growth modulation, no modifier, primary screen, OD600, strain BY4716, 24 h, basal condition (AID 1173); conditions: OD600, 24 h, higher = more signal, called active from +8 up or from −8 down
# [3] = MM1S myeloma cell viability, profiling panel, resazurin fluorescence, basal, 24 h, PK04 Diversity Set (AID 1174); conditions: higher = more signal, called active from +8 up or from −8 down;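 further: MM1S multiple myeloma cell line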
# [4] = target: Dihydroorotate dehydrogenase (quinone), mitochondrial (Plasmodium falciparum (isolate 3D7)) (UniProt Q08210); assay: PfDHODH enzyme inhibitors, primary screen, biochemical, C-terminal His tag, absorbance 600 nm (AID 1175); conditions: DCIP absorbance 600 nm, higher = more signal, called active from +8 up or from −8 down;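 further: recombinant parasite enzyme with a five histidine tag at its C terminus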
# [5] = P. aeruginosa biofilm formation inhibitors, primary screen, strain PAO1, LB-PBS medium, absorbance 600 nm (AID 1176); conditions: P. aeruginosa PAO1 growth/biofilm, A600, 12 h; higher = more signal
# [6] = S. cerevisiae RM11-1a growth modifiers, primary screen, strain RM11-1a, OD600, basal, 24 h (AID 1177); conditions: OD600, 24 h, higher = more signal, called active from +8 up or from −8 down;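 further: cultures grown under basal conditions with no added stressor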
# [7] = E. coli acrAB mutant growth effects, primary screen, E. coli filamentation inducers, strain DRC39, OD650, 24 h (AID 1178); conditions: higher = more signal, called active from +8 up or from −8 down;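 further: growth measured as culture turbidity by optical density at 650 nm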
# [8] = E. coli acrAB mutant growth effects, primary screen, E. coli filamentation inducers, strain DRC39, OD650, 48 h (AID 1179);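 further: screen aims at cell division blockers that make cells filament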; conditions: E. coli DRC39 delta-acrAB growth, higher = more signal, called active from +8 up or from −8 down
# [9] = RPMI8226 myeloma cell viability, profiling panel, resazurin fluorescence, basal, 24 h, PK04 Diversity Set (AID 1180); conditions: higher = more signal;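 further: RPMI8826 multiple myeloma cell line at 5000 cells per well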
# [10] = target: E3 ubiquitin-protein ligase XIAP (Homo sapiens) (UniProt P98170); assay: XIAP binders, primary screen, biophysical, small-molecule microarray, fluorescence 635 nm (AID 1181); conditions: small-molecule microarray binding, higher = more signal;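 further: score merges 667 nm emission and signal to noise over triplicate slides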
# [11] = system: XIP peptide (Xip251-270) binding; assay: small-molecule binders of XIP peptide, primary screen, biochemical, small-molecule microarray, fluorescence 635/667 nm, 0.1 µg/mL protein (AID 1182); conditions: fluorescent protein binding, 635 nm, higher = more signal, called active from +8 up or from −8 down
# [12] = system: XIP peptide (Xip251-270); assay: small-molecule binders of XIP peptide, primary screen, biochemical, small-molecule microarray, fluorescence 635/667 nm, 0.5 µg/mL protein (AID 1183); conditions: small-molecule microarray binding, fluorescence 635 nm; higher = more signal
# [13] = Plasmodium falciparum growth inhibition, primary screen, strain 3D7, DAPI fluorescence, 100 nL (AID 1184);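 further: parasites grown inside human red blood cells in medium with human serum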; conditions: P. falciparum 3D7 growth, 3 d, higher = more signal
# [14] = target: Homeobox protein Hox-A13 (Mus musculus) (UniProt Q62424); assay: inhibitors of HoxA13-DNA binding, primary screen, biochemical, fluorescence polarization, labeled oligonucleotide (AID 1185); conditions: 15 min, higher = more signal, called active from +8 up or from −8 down
# [15] = inhibitors of hydroxyurea-induced Chk1 phosphorylation, primary screen, imaging, HeLa, phospho-Chk1 antibody, percent positive cells (AID 1186); conditions: hydroxyurea-induced phospho-Chk1 immunofluorescence imaging, higher = more signal
# [16] = inhibitors of hydroxyurea-induced Chk1 phosphorylation, primary screen, imaging, HeLa, phospho-Chk1 nuclear intensity (AID 1187); conditions: hydroxyurea-induced phospho-Chk1 immunofluorescence imaging, higher = more signal
# Sequence of E3 ubiquitin-protein ligase XIAP (Homo sapiens) (P98170 whole entry, looked up): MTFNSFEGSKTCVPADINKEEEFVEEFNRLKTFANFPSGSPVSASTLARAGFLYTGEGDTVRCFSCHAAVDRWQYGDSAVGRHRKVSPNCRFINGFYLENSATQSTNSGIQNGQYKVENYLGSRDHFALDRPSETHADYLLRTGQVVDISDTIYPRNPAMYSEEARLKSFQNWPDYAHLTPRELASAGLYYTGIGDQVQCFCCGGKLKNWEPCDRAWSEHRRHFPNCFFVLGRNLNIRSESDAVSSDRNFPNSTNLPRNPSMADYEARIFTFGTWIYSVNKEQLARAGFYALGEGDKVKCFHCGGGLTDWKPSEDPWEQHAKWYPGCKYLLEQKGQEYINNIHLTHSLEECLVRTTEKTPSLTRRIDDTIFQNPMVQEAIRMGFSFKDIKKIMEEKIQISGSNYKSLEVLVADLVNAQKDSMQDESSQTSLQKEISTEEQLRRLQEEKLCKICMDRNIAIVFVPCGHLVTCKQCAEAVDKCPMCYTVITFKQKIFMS
# Sequence of Homeobox protein Hox-A13 (Mus musculus) (Q62424 whole entry, looked up): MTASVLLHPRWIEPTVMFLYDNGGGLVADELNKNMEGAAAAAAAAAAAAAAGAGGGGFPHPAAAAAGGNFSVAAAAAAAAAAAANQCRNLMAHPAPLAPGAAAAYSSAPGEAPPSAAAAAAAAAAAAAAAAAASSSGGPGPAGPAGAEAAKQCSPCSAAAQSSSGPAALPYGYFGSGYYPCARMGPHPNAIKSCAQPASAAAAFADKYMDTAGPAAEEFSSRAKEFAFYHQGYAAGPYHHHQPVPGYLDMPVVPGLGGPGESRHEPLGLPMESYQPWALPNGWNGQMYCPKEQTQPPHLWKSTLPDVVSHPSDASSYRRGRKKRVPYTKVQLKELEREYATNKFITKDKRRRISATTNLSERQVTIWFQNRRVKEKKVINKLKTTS
# Sequence of Dihydroorotate dehydrogenase (quinone), mitochondrial (Plasmodium falciparum (isolate 3D7)) (Q08210 whole entry, looked up): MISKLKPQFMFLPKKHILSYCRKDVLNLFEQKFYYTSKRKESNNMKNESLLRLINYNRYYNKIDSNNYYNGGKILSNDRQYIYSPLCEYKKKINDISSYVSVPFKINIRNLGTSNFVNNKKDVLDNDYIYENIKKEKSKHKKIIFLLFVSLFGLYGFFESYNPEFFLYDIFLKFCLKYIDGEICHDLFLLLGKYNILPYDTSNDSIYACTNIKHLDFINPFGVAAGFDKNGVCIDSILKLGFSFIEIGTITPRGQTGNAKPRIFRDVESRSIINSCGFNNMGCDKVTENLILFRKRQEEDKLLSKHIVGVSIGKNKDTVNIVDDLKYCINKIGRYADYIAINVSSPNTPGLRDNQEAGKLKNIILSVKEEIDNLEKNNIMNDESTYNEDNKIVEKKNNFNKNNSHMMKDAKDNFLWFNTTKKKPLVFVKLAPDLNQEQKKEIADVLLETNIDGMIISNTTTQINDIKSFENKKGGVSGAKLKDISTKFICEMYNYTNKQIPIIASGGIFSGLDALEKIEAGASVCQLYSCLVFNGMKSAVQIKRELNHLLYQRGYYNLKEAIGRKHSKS
SMILES,z-score [1],z-score [2],z-score [3],composite z-score [4],z-score [5],z-score [6],z-score [7],z-score [8],z-score [9],composite z-score [10],composite z-score [11],composite z-score [12],z-score [13],z-score [14],z-score [15],z-score [16]
CC(C)(C)N1CC=CC23O[C@@H]4/C=C\CCCOC(=O)C4[C@H]2C(=O)N(CCCCCO)[C@@H]3C1=O (stereo partly drawn),-0.144,0.309 (inactive),0.0676 (inactive),-0.22 (inactive),0.481 (inactive),-0.746 (inactive),0.0531 (inactive),-0.0503 (inactive),-0.119,-0.11,0.176 (inactive),-1.03,1.91,-4.34 (inactive),0.395 (inactive),0.144 (inactive)
COc1cc(CO)cc(I)c1O[C@H]1C=C(C(=O)NCCO)C[C@@H]2O[C@H]12,-0.876,-11.2 (active),-0.0563 (inactive),-1.32 (inactive),-0.0339 (inactive),1.69 (inactive),-0.364 (inactive),-0.475 (inactive),-0.408,0.305,0.28 (inactive),0.347,-1.41,-7.29 (inactive),0.552 (inactive),0.361 (inactive)
CC[C@@H]1C=C(C(=O)O)[C@H](c2ccc(OC)cc2)N1S(=O)(=O)c1ccc(C)cc1,-0.896,0.77 (inactive),-0.675 (inactive),-1.09 (inactive),-0.281 (inactive),-0.391 (inactive),-0.826 (inactive),-0.521 (inactive),-1.16,-0.0286,1.98 (inactive),0.129,2.03,-2.62 (inactive),-0.745 (inactive),-1.26 (inactive)
CCCCC(O)C1C=CC2C(=O)N(c3ccccc3)C(=O)C2N1Nc1ccc(C#N)cc1 (stereo not drawn),-0.438,-1.03 (inactive),0.0125 (inactive),0.318 (inactive),0.999 (inactive),0.63 (inactive),0.172 (inactive),-0.465 (inactive),0.628,0.169,1 (inactive),0.109,0.832,-3.62 (inactive),0.194 (inactive),0.404 (inactive)
O=C(N1CCOCC1)[C@@]1(Cc2ccccc2)COC(c2ccc(OCCCO)cc2)=N1,-0.395,-3.37 (inactive),0.13 (inactive),-0.641 (inactive),0.565 (inactive),-0.428 (inactive),1.26 (inactive),0.284 (inactive),1.15,0.081,0.509 (inactive),0.52,-1.99,-5.19 (inactive),-0.42 (inactive),-0.504 (inactive)
CC1CC/C=C\[C@H]2OC34C=CCN(CCN5CCOCC5)C(=O)[C@H]3N(CCCO)C(=O)[C@@H]4C2C(=O)O1 (stereo partly drawn),-0.505,0.356 (inactive),-0.431 (inactive),0.199 (inactive),0.233 (inactive),0.296 (inactive),-0.47 (inactive),-0.496 (inactive),-0.479,0.158,0.537 (inactive),-0.868,-0.246,-6.46 (inactive),0.58 (inactive),0.667 (inactive)
CC(C)(C)N1CC=CC23O[C@@H]4C=CCOC(=O)[C@@H]4[C@H]2C(=O)N(CCO)[C@@H]3C1=O (stereo partly drawn),-0.237,0.377 (inactive),-0.0504 (inactive),-0.0529 (inactive),-0.994 (inactive),0.0505 (inactive),0.0531 (inactive),-0.147 (inactive),-0.167,-0.0969,0.218 (inactive),0.57,0.885,-3.33 (inactive),0.121 (inactive),-0.307 (inactive)
COc1ccc([Si](C)(C)[C@H]2[C@H](CCO)O[C@@]3(C(=O)N(Cc4cccc(N5C(=O)c6ccccc6Oc6ccccc65)c4)c4ccccc43)[C@@H]2C)cc1,-1.86,-0.653 (inactive),-2.97 (inactive),0.75 (inactive),1.01 (inactive),3.62 (inactive),1.42 (inactive),0.597 (inactive),-4.05,-0.115,0.505 (inactive),0.571,-2.82,-0.884 (inactive),-0.432 (inactive),-0.702 (inactive)
CCCNC(=O)[C@@]1(Sc2ccc(C)cc2)CC(=O)N(Cc2ccccc2Cl)[C@@H]1c1ccc(CO)cc1I,0.766,-4.16 (inactive),-3.58 (inactive),-0.139 (inactive),0.034 (inactive),-0.641 (inactive),0.466 (inactive),1.01 (inactive),-1.28,-0.302,0.263 (inactive),0.157,-0.0495,-2.99 (inactive),0.242 (inactive),0.677 (inactive)
O=C1C[C@@](C(=O)O)(c2ccc([N+](=O)[O-])cc2)[C@@H](c2ccc(CO)cc2)N1C1CCCCC1,-0.562,0.408 (inactive),-0.544 (inactive),-0.0999 (inactive),-0.0123 (inactive),1.3 (inactive),0.576 (inactive),-0.199 (inactive),0.0311,-0.193,0.803 (inactive),0.73,-1.13,-4.33 (inactive),-0.119 (inactive),0.0584 (inactive)
COCCOC(=O)N1C(=O)[C@@]2(c3cc(C#CCCO)ccc31)[C@H](c1ccccc1OCCO)N1[C@H](c3ccccc3)[C@H](c3ccccc3)OC(=O)[C@H]1[C@@H]2C(N)=O,-0.0989,1.42 (inactive),-1.49 (inactive),-0.0125 (inactive),-0.0199 (inactive),2.34 (inactive),0.641 (inactive),-0.605 (inactive),-1.45,-0.02,0.316 (inactive),0.732,-2.22,-3.69 (inactive),-0.271 (inactive),-0.0408 (inactive)
COCCOC(=O)N1C(=O)[C@@]2(c3cc(C#CCCO)ccc31)[C@H](C(N)=O)[C@H]1C(=O)O[C@H](c3ccccc3)[C@H](c3ccccc3)N1[C@@H]2c1ccccc1OCCO,-0.231,1.11 (inactive),-2.76 (inactive),0.754 (inactive),0.594 (inactive),2.34 (inactive),0.354 (inactive),0.449 (inactive),-1.95,-0.124,1.47 (inactive),0.832,-1.31,-3.88 (inactive),0.0461 (inactive),-0.303 (inactive)
O=C1[C@H]2C=C(I)[C@H](C[C@@H]2c2ccccc2)[C@@]12CO2,-0.488,-11.5 (active),-0.886 (inactive),-0.376 (inactive),0.236 (inactive),-2.23 (inactive),-0.791 (inactive),-1.24 (inactive),-0.603,-0.223,-0.432 (inactive),-0.321,1.46,-1.96 (inactive),-0.428 (inactive),-0.0968 (inactive)
CC1CC/C=C\[C@H]2OC34C=CCN(Cn5nnc6ccccc65)C(=O)[C@H]3N(CCCCCCO)C(=O)[C@@H]4C2C(=O)O1 (stereo partly drawn),0.535,-0.705 (inactive),0.501 (inactive),-0.374 (inactive),0.137 (inactive),0.85 (inactive),0.816 (inactive),0.703 (inactive),1.16,-0.244,0.0152 (inactive),0.217,0.21,-3.02 (inactive),-0.481 (inactive),-0.521 (inactive)
CN1C(=O)C2C(C1=O)C1C=C(CCCO)C2C(C2CC2)N1Cc1cccc(OC(F)(F)F)c1 (stereo not drawn),-0.584,-1.13 (inactive),-0.551 (inactive),-1.75 (inactive),0.559 (inactive),0.132 (inactive),0.492 (inactive),-0.377 (inactive),-0.615,0.0105,0.0292 (inactive),0.9,-1.06,-7.06 (inactive),0.0426 (inactive),-0.0667 (inactive)
O=C(NCc1ccc(F)cc1)[C@H]1C[C@H]2C(=O)N3CCC[C@H]3C(=O)N2[C@H]1c1ccc(O)cc1,-0.388,-0.542 (inactive),0.698 (inactive),-1.47 (inactive),2.39 (inactive),-0.795 (inactive),0.639 (inactive),-0.545 (inactive),0.379,0.33,-0.0173 (inactive),0.702,-1.21,1.55 (inactive),-0.717 (inactive),-0.415 (inactive)
O=C1O[C@H](c2ccccc2)[C@H](c2ccccc2)N2[C@H]1[C@@H](C(=O)N1CCN(c3ncccn3)CC1)[C@]1(C(=O)Nc3ccc(C#CCCO)cc31)[C@H]2c1ccc(O)cc1,0.0071,0.298 (inactive),0.34 (inactive),0.438 (inactive),0.462 (inactive),0.254 (inactive),-0.386 (inactive),-0.395 (inactive),0.186,-0.088,-0.224 (inactive),0.726,-0.707,-2.81 (inactive),-0.114 (inactive),-0.212 (inactive)
C=CCN1Cc2ccccc2[C@H]2OC(c3ccc(OCCCO)cc3)=N[C@@]2(CCS(=O)(=O)c2ccccc2)C1=O,-0.439,1.11 (inactive),-0.321 (inactive),0.2 (inactive),1.2 (inactive),0.86 (inactive),-0.135 (inactive),-0.342 (inactive),-0.0829,-0.0599,1.61 (inactive),0.767,-2.18,-3.88 (inactive),-0.163 (inactive),-0.237 (inactive)
